# Source: publication PMC4336329 (PLoS ONE, 2015)
# The whole screen tested about 310,000 compounds, of which about 14,000 (4.5%) showed an effect of 50% or more. The effect is printed as a negative number. For the sample, strong results were picked, then their nearest neighbours and some compounds at random.
# Target: human ether-à-go-go-related gene (hERG) potassium channel (human, UniProt Q12809)
# Assay: primary screen, population patch clamp on CHO cells stably expressing hERG; higher = less effect of the substance
# 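Also: peak tail current of the secondary pulse compared with the same well before compound.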
# human ether-à-go-go-related gene (hERG) potassium channel, sequence (Q12809 whole entry, looked up): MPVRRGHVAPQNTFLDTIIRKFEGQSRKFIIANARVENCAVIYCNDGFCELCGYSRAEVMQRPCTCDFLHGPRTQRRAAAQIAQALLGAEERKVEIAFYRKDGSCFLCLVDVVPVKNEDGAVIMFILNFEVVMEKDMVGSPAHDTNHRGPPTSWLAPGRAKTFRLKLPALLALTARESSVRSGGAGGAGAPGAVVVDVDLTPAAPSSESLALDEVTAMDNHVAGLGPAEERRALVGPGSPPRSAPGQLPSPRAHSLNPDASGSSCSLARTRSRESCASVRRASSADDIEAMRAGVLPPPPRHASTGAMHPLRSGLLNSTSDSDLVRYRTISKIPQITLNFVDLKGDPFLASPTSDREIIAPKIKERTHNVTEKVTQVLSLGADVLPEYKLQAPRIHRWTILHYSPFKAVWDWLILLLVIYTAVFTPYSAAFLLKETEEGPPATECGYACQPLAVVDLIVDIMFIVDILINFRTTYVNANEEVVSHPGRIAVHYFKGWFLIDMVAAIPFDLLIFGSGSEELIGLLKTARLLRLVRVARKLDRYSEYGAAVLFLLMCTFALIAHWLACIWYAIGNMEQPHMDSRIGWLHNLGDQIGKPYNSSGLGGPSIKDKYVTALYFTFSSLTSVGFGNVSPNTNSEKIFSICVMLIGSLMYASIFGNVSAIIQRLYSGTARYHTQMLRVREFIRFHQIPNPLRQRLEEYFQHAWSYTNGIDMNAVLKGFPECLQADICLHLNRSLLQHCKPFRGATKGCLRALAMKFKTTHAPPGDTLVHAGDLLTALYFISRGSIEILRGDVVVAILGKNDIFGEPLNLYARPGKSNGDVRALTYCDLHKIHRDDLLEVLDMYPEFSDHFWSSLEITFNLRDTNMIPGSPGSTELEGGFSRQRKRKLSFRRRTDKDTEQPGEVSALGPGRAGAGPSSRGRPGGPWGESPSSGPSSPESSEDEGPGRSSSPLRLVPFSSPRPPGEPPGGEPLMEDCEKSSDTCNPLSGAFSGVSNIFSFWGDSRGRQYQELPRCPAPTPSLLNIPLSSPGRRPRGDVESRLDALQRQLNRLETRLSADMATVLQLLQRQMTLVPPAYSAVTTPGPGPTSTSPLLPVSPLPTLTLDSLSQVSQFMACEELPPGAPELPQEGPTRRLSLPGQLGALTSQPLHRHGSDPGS
row,Structure (SMILES),"hERG current change (%, negative = inhibition) at 10uM"
1,Cc1ccc(CSCC(=O)N(C)CC(=O)Nc2ccccc2C(F)(F)F)cc1,-0.53%
2,COc1cc2ncc(S(=O)(=O)c3ccccc3)c(N3CCCC(C)C3)c2cc1OC (stereo not drawn),-7.67%
3,Cc1ccc(NC(=O)/C(=C/c2ccncc2)NC(=O)c2ccccc2)cc1,-9.82%
4,CCOc1ccc(C(C(=O)NC(C)(C)C)N(CCOC)C(=O)CCC(=O)Nc2ccccn2)cc1 (stereo not drawn),-5.95%
5,O=C(CCCOc1ccccc1)Nc1nncs1,-5.59%
6,COc1ccc2cc3cc(C(=O)NCCN4CCN(c5ccccc5F)CC4)oc3nc2c1,-15.8%
7,OCCOCCNc1ncnc2c1c(-c1ccccc1)cn2-c1ccccc1,-50.6%
8,CC(=NCCc1c[nH]c2ccccc12)c1c(O)n(Cc2ccccc2)c(=O)[nH]c1=O,0.859%
9,Cc1ccc(C(=O)NCCCN2CCOCC2)o1,30.3%
10,CCN(CC)C(=O)CSc1nnc(-c2ccccc2)n1-c1ccccc1,17.8%
11,O=[N+]([O-])c1nn(-c2ccc3c(c2)OCCO3)n(O)c1=NC1CCN(Cc2ccccc2)CC1,-17.8%
12,CN(c1ccc(OCC(=O)OCC(=O)Nc2ccccc2)cc1)S(=O)(=O)c1ccc(F)cc1,-11.9%
13,Cc1sc2nc(C(C)C)nc(SCC(=O)N3CCN(C(=O)c4ccco4)CC3)c2c1C,-72.3%
14,Cc1ccc(C(=O)c2ccccc2C(=O)OCC(=O)NCCc2ccc(Cl)cc2Cl)cc1,-9.96%
15,OCC1(CCc2ccccc2)CCCN(CCCc2ccccc2)C1 (stereo not drawn),-70.9%
16,O=C(CCc1nc(-c2ccccc2F)no1)NCCN1CCOCC1,6.22%
17,Cc1ccc(NC(=O)CN2CCOCC2)c(Br)c1,-9.76%
18,COc1ccc(CCN(Cc2cc3cccc(C)c3[nH]c2=O)C(=O)NC2CCCCC2)cc1OC,-25%
19,O=C(c1ccccc1)N1N=C(c2ccccc2)CC1c1ccccc1[N+](=O)[O-] (stereo not drawn),13.4%
20,COc1ccc(CNC(=O)CN2C(=O)C3C4C=CC(C4)C3C2=O)cc1 (stereo not drawn),19.2%
21,CCn1c(SCC(=O)NC2CCCC2)nnc1-c1ccco1,14.8%
22,Cc1ccc(-n2cccn2)c(CN2CCCC(CNC(=O)c3ccc(F)cc3)C2)c1 (stereo not drawn),-75.5%
23,O=C(N1CCOCCOc2ccccc2OCCOCC1)C(F)(F)F,6.2%
24,CC(=O)NC(NC(=S)Nc1ccc(N=Nc2ccccc2)cc1)C(Cl)(Cl)Cl (stereo not drawn),19.6%
25,Cc1ccc(Nc2nnc(SCc3cc(=O)n4cc(C)ccc4n3)s2)cc1,-36.6%

row,Structure (SMILES),"hERG current change (%, negative = inhibition) at 10uM"
1,COc1ccc(CNC(=O)c2cccc3c2C(=O)N(Cc2cccnc2)C3)cc1,-38.6%
2,COc1cccc2cc(C(=O)C3=C(O)C(=O)N(CCN4CCOCC4)C3c3cccs3)oc12 (stereo not drawn),13.1%
3,CC(=O)OCCCCCCCCCCC[N+]1(C)CCCCC1.[I-],-7.49%
4,COc1cccc(N2CCN(C(=O)c3ccc(CS(=O)Cc4ccc(Cl)cc4)o3)CC2)c1 (stereo not drawn),-41.8%
5,CCOC(=O)Cn1c(=N)n(CCOc2cccc(C)c2)c2ccccc21.Cl,-62.2%
6,Clc1ccc(CSc2nnc(CN3CCOCC3)n2-c2ccccc2)cc1Cl,-74.1%
7,Cn1c(=O)c2c(nc(SCCN3CCOCC3)n2Cc2ccccc2Cl)n(C)c1=O,-36.8%
8,CCOc1ccc(CNCCN2CCCC2)cc1.O=C(O)C(=O)O,-63.9%
9,CC(=O)c1cccc(CN2CCCC(N3CCN(c4ccccc4F)CC3)C2)c1 (stereo not drawn),-35.3%
10,O=C1CC2(CCN(C(=O)c3cccc(F)c3)CC2)Oc2ccccc21,-75.1%
11,Clc1ccc(SCCOCCN2CCCCCC2)cc1.O=C(O)C(=O)O,-73.3%
12,CC1CCN(C(C)C(=O)Nc2cc(S(=O)(=O)N3CCCCC3)ccc2Cl)CC1 (stereo not drawn),-18.3%
13,COc1ccc(OCC(=O)Nc2ccc3c(c2)nc(CCN2CCC(C)CC2)n3C)cc1,-75.4%
14,CCc1c(C)nc2cc(-c3cc(OC)cc(OC)c3)nn2c1N1CCN(CCN2CCOCC2)CC1,-33.5%
15,O=C(/C=C/c1ccccc1)N1CCN(Cc2nc3ccccc3c(=O)[nH]2)CC1,-64.7%
16,Cc1cc(OCC(=O)Nc2ccncc2)cc(C)c1Cl,6.51%
17,Cl.c1ccc(COC(CN2CCCCCC2)CN2CCCCCC2)cc1,-63.6%
18,Cc1ccc(CNC(=O)CC(C)S(=O)(=O)c2ccc3c(c2)NC(=O)CO3)cc1 (stereo not drawn),-22.1%
19,Cc1cccc(C)c1OCC(O)Cn1c2ccccc2c2ccccc21 (stereo not drawn),6.83%
20,CCOC(=O)c1ccc(NC(=O)NCCc2cnc[nH]2)cc1,4.44%
21,CCC(C(=O)Nc1ccc2c(c1)OCCO2)c1ccccc1 (stereo not drawn),13.4%
22,COc1ccc(C)cc1NC(=O)C(Sc1nnc2ccccn12)c1ccccc1 (stereo not drawn),-67.7%
23,S=C(NCCCc1ccccc1)Nc1ccccc1Cl,2.38%
24,COc1ccc2[nH]c(=O)c(CN(C(=O)c3cccnc3)c3cccc(C)c3)cc2c1,11.5%
25,COc1ccc(NC(=O)c2cc([N+](=O)[O-])ccc2N2CCCC2)cc1,-1.73%

row,Structure (SMILES),"hERG current change (%, negative = inhibition) at 10uM"
1,CCN1CCN(c2ccc(S(=O)(=O)N3CCCCC3)cc2NC(=O)COc2ccc(Cl)c(C)c2)CC1,-34.5%
2,COc1cnn(-c2ccc(Br)cc2)c(=O)c1SCc1ccccc1,-65.6%
3,O=C(c1ccc(F)cc1)C1CCN(C(=O)NCc2ccccc2)CC1,-6.67%
4,CC1CCCCN1CCCNC(=O)c1cc(Br)c(Br)[nH]1 (stereo not drawn),-64.9%
5,CC(NC(=O)COc1ccccc1Cl)c1ccccc1 (stereo not drawn),7.82%
6,O=C(CCN1C(=O)[C@@H]2Cc3ccccc3CN2C1=O)N[C@@H](Cc1ccccc1)C(=O)O,8.75%
7,COc1ccc(N2C(=O)/C(=C/c3ccc(N(C)C)o3)C(=O)NC2=S)cc1,3.28%
8,C=CCn1cc(C(=O)OCC)c(=O)c2ccc(F)cc21,5.56%
9,CNC(=O)c1[nH]cnc1C(=O)NCC(=O)OCc1ccccc1,13.9%
10,O=C1CCN(CCc2ccccc2)CCN1CCSc1ccccc1,-76.4%
11,COc1ccccc1OCCCCCCN1CCOCC1.O=C(O)C(=O)O,0.0271%
12,O=C(c1cc(C2CC2)on1)N1CCN(c2ccccc2)CC1,-14.1%
13,CSCCC(NC(=O)C1CCC(C)CC1)C(=O)O (stereo not drawn),16.6%
14,CCOC(=O)N1CCN(C(=O)CN(c2cccc(C)c2)S(=O)(=O)c2ccc(C)cc2)CC1,-39.7%
15,O=C(O)C(=O)O.O=C(c1cccs1)N1CCN(C2CCCCC2)CC1,-32.4%
16,Cc1ccc(Nc2nnc(SCc3ccccc3)s2)cc1,11.9%
17,O=C(Cc1c(F)cccc1Cl)NC1CCN(Cc2ccccc2)CC1,-0.715%
18,Nc1c(N(Cc2ccco2)C(=O)COc2ccccc2F)c(=O)[nH]c(=O)n1Cc1ccccc1,0.883%
19,CN1CCN(C(=O)CCC(=O)c2ccc(F)cc2)CC1,8.49%
20,Cc1onc(C(=O)N2CCN(Cc3ccccc3)CC2)c1[N+](=O)[O-],-10.7%
21,COc1ccc(CN2CCCC(C(=O)Nc3cccc(-n4cccn4)c3)C2)c(F)c1 (stereo not drawn),-30.3%
22,CCOC(=O)c1[nH]c(C)c(C(=O)N2CCN(c3cccc(Cl)c3)CC2)c1C,-13.8%
23,O=C(c1ccc(F)cc1)N1CCN2C(=O)c3ccccc3C12c1ccccc1 (stereo not drawn),-31.5%
24,CN(C)CCCN=Cc1c(O)n(CCc2ccc(F)cc2)c(=O)[nH]c1=O,15.2%
25,CCn1c(CCNC(=O)c2ccc(F)cc2)nc2ccccc21,-33.9%

row,Structure (SMILES),"hERG current change (%, negative = inhibition) at 10uM"
1,Cc1ccc(S(=O)(=O)NCC(=O)OCC(=O)c2cccs2)cc1,0.259%
2,CN1CCN(c2ccc(S(=O)(=O)N3CCCCC3)cc2NC(=O)/C=C/c2ccc(Cl)c([N+](=O)[O-])c2)CC1,-17.4%
3,Cn1nc(C(F)(F)F)c(/C=N/OC(=O)c2ccccc2Cl)c1SCc1ccccc1Cl,-5.41%
4,CC(C(=O)NC1CCCC1)N1CCN(S(=O)(=O)c2ccc(C(C)(C)C)cc2)CC1 (stereo not drawn),-19.8%
5,CCOC(=O)Nc1ccc2c(c1)N(C(=O)CCN1CCOCC1)c1ccccc1S2.Cl,-7%
6,Cc1ccc2sc(N(CCCN(C)C)C(=O)c3ccc(S(=O)(=O)N4CCCCCC4)cc3)nc2c1C.Cl,-23.4%
7,F[B-](F)(F)F.O=[N+]([O-])c1ccc2nc(-[n+]3c(-c4ccccc4)cc(-c4ccccc4)cc3-c3ccccc3)[nH]c2c1,-61.8%
8,CN1CCN(CC(O)COc2ccc(OCC(O)CN3CCN(C)CC3)cc2)CC1 (stereo not drawn),-7.27%
9,Cc1cc(-c2nn(C)c(=O)c3ccccc23)cc(C)c1O,0.868%
10,O=C1N(Cc2cccnc2)C[C@@H]2C[C@@H](c3cccc(OCc4ccccc4)c3)N3CCC[C@@]123,-63.6%
11,Cc1c2c(nc3ccccc13)CC(C)(C)CC2=O.Cl,0.994%
12,CCN1C(N(C)CCc2cccs2)=N[C@@H](c2ccccc2)C(C(=O)OC)=C1C,-53.8%
13,CCOc1ccc(-c2cc(C)[n+](CCO)c(-c3ccc(OCC)cc3)c2)cc1.[O-][Cl+3]([O-])([O-])[O-],-62.6%
14,COCCn1c(SCC(=O)Nc2cccc(C)n2)nnc1-c1ccco1,-11.5%
15,O=C(N/N=C/c1cc(O)ccc1[N+](=O)[O-])c1ccc2c(c1)OCCO2,-2.12%
16,CCCN(CC(=O)Nc1ccccc1OC)C(=O)CCNC(=O)c1ccccc1OC,-2.16%
17,CCn1cc([C@@H]2C[C@H]3CN(Cc4cccc(Cl)c4)C(=O)[C@]34CCCN24)c(C)n1,-41.7%
18,CCOc1cc(C(c2c(C)[nH][nH]c2=O)c2c(C)[nH][nH]c2=O)ccc1OC(=O)c1cccc([N+](=O)[O-])c1,-4.87%
19,Cc1cc(C)cc(OCC(=O)Nc2ccncc2)c1,-18.9%
20,COc1ccc(CNCCC(c2ccc(F)cc2)c2ccc(OC(C)C)cc2)cc1OC (stereo not drawn),-73%
21,CCOC(=O)CN(C(=O)CSc1nnc(-c2ccc(OC)c(OC)c2)o1)c1ccc(F)cc1,-49.6%
22,CCOc1ccc(CNC(=O)CN2C(=O)C(c3ccccc3)Oc3cccnc32)cc1 (stereo not drawn),-3.6%
23,CCCCN(CCCC)CCCNC(=O)C12CN(Cc3ccccc3)CC1C(c1cccc([N+](=O)[O-])c1)=NO2 (stereo not drawn),-80.6%
24,CN(C)CCNC(=O)c1ccc(CS(=O)(=O)c2ccc(Br)cc2)o1,-3.14%
